Data taken from the supplement of paper PMC9694430.

What was measured:
Experiment in all cases: thermal shift delta Tm vs DMSO control; higher = stronger stabilization (binding)
Details in all cases: 12.5 µM; protein concentration 2 µM
[1] = tested on: LOC_OS02G45750-cb003
How it was run: (§1)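 Purified, E. coli-expressed rice kinase domain constructs were tested by differential scanning fluorimetry in 96-well plates: 19.5 μl of 2 μM kinase in 100 mM potassium phosphate pH 7.5, 150 mM NaCl, 10% glycerol, 5 × SYPRO Orange, plus compound in DMSO. Fluorescence was read from 25°C to 95°C at 0.05°C/s. Melting temperatures came from Boltzmann fits, and the shift is the triplicate mean relative to protein with DMSO alone.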

[2] = tested on: LOC_OS02G54510-cb004
How it was run: as §1

[3] = tested on: LOC_OS03G04050-cb001
How it was run: as §1

[4] = tested on: LOC_OS03G12390-cb001
How it was run: as §1

[5] = tested on: LOC_OS03G27990-cb004
How it was run: as §1

[6] = tested on: LOC_OS03G50450-cb001
How it was run: as §1

[7] = tested on: LOC_OS03G50810-cb003
How it was run: as §1

[8] = tested on: LOC_OS04G35114-cb001
How it was run: as §1

[9] = tested on: T1, LOC_OS04G38480-cb003
T1 sequence (whole entry): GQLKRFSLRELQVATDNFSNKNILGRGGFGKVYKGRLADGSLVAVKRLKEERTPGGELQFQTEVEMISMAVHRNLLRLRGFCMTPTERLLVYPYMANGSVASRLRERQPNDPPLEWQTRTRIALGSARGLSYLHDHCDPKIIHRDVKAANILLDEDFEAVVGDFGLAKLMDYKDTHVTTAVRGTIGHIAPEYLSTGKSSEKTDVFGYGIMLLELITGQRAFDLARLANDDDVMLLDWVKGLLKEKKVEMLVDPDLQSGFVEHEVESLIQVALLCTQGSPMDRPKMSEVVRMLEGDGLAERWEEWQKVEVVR
How it was run: as §1

[10] = tested on: T2, LOC_OS04G41100-cb001
T2 sequence (whole entry): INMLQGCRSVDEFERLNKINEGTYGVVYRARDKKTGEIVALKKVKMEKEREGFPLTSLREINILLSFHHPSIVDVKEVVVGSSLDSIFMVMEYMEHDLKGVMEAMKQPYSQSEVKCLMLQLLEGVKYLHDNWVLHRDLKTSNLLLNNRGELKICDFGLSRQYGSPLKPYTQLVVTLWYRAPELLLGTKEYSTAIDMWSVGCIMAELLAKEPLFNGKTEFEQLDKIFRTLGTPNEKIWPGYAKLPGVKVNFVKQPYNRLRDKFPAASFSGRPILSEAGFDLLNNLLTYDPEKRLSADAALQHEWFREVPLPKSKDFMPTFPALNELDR
How it was run: as §1

[11] = tested on: LOC_OS04G57630-cb004
How it was run: as §1

[12] = tested on: LOC_OS05G07850-cb002
How it was run: as §1

[13] = tested on: LOC_OS05G16824-cb004
How it was run: as §1

[14] = tested on: LOC_OS05G28520-cb001
How it was run: as §1

[15] = tested on: LOC_OS05G30820-cb001
How it was run: as §1

[16] = tested on: LOC_OS05G43570-cb004
How it was run: as §1

[17] = tested on: LOC_OS06G16330-cb003
LOC_OS06G16330-cb003, sequence (as listed by the source): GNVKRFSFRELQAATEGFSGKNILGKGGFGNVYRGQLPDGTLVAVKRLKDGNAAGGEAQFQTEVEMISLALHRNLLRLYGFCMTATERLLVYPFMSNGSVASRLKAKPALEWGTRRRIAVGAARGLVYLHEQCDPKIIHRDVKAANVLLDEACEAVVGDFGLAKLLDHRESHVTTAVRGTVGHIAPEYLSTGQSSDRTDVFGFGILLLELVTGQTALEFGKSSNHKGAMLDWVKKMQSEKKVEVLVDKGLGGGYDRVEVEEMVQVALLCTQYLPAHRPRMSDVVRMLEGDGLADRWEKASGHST
How it was run: as §1

[18] = tested on: T3, LOC_OS06G22820-cb001
T3 sequence (whole entry): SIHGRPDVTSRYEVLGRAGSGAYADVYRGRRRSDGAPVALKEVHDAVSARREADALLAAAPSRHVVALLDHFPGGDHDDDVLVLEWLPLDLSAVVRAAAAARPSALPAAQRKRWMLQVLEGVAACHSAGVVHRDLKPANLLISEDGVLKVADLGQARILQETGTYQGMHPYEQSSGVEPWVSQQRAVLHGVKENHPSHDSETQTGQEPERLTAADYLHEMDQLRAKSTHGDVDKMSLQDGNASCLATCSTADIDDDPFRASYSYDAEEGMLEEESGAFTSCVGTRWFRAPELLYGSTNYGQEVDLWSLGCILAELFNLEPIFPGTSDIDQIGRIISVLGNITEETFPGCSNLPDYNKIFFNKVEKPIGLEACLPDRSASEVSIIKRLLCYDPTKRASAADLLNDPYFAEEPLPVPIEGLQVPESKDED
How it was run: as §1

[19] = tested on: LOC_OS07G06570-cb004
How it was run: as §1

[20] = tested on: LOC_OS07G07230-cb001
How it was run: as §1

| SMILES | thermal shift delta Tm [1] | thermal shift delta Tm [2] | thermal shift delta Tm [3] | thermal shift delta Tm [4] | thermal shift delta Tm [5] | thermal shift delta Tm [6] | thermal shift delta Tm [7] | thermal shift delta Tm [8] | thermal shift delta Tm [9] | thermal shift delta Tm [10] | thermal shift delta Tm [11] | thermal shift delta Tm [12] | thermal shift delta Tm [13] | thermal shift delta Tm [14] | thermal shift delta Tm [15] | thermal shift delta Tm [16] | thermal shift delta Tm [17] | thermal shift delta Tm [18] | thermal shift delta Tm [19] | thermal shift delta Tm [20] |
| --- | --- | --- | --- | --- | --- | --- | --- | --- | --- | --- | --- | --- | --- | --- | --- | --- | --- | --- | --- | --- |
| Clc1ccc(C2(c3ccc(-c4cn[nH]c4)cc3)CCNCC2)cc1 | -0.2 °C | 0.04 °C | 0.31 °C | 0.47 °C | 0.05 °C | 0.32 °C | 0.32 °C | 0.57 °C | 0.33 °C | 0.38 °C | 0.35 °C | 1.23 °C | -0.22 °C | 0.22 °C | 0.51 °C | 1.87 °C | 0.19 °C | 0.61 °C | 1.01 °C | 0.03 °C |
| O=C(O[C@@H]1Cc2c(O)cc(O)cc2O[C@@H]1c1cc(O)c(O)c(O)c1)c1cc(O)c(O)c(O)c1 [(-)-Epigallocatechin Gallate] | -1.81 °C | -0.12 °C | 0.68 °C | -1.02 °C | 0.05 °C | -0.27 °C | -1.51 °C | -2.2 °C | 2.43 °C | 1.15 °C | 0.03 °C | -2.62 °C | -0.59 °C | 0.94 °C | 0.74 °C | 1.57 °C | 0.52 °C | 1.84 °C | -0.75 °C | 0.18 °C |
| CC(C)n1ncnc1-c1cn2c(n1)-c1ccc(O[C@@H](C)C(N)=O)cc1OCC2 | 0.39 °C | 0.04 °C | 0.37 °C | 0.09 °C | 0.14 °C | 0.37 °C | 0.53 °C | 0.71 °C | 0.74 °C | 0.13 °C | -0.03 °C | -0.96 °C | -0.54 °C | 0.38 °C | 0.25 °C | 0.23 °C | -0.02 °C | 0.43 °C | 0.88 °C | 0.22 °C |
| COc1cc2nccc(Oc3ccc(NC(=O)C4(C(=O)Nc5ccc(F)cc5)CC4)cc3)c2cc1OC [Cabozantinib malate (XL184)] | 0.86 °C | 0.27 °C | 0.7 °C | 0.1 °C | 0.34 °C | 0.45 °C | 0.59 °C | 0.52 °C | 1.59 °C | 0.69 °C | 0.66 °C | 10.2 °C | -1.18 °C | 1.86 °C | 0.41 °C | 0.69 °C | 1.53 °C | 0.93 °C | 1.5 °C | -0.02 °C |
| CO[C@H]1C[C@@H]2CC[C@@H](C)[C@@](O)(O2)C(=O)C(=O)N2CCCC[C@H]2C(=O)O[C@H]([C@H](C)C[C@@H]2CC[C@@H](OC(=O)C(C)(CO)CO)[C@H](OC)C2)CC(=O)[C@H](C)/C=C(\C)[C@@H](O)[C@@H](OC)C(=O)[C@H](C)C[C@H](C)/C=C/C=C/C=C/1C | 0.69 °C | -0.04 °C | 0.5 °C | -0.26 °C | 0.07 °C | 0.44 °C | -0.05 °C | -0.13 °C | 1.42 °C | 0.7 °C | -0.25 °C | 0.18 °C | -4.25 °C | 0.46 °C | 0.38 °C | 0.24 °C | -0.27 °C | 0.76 °C | 0.91 °C | 0.12 °C |
| COCC(=O)NC/C=C/c1ccc2ncnc(Nc3ccc(Oc4ccc(C)nc4)c(C)c3)c2c1 | 0.33 °C | -0.01 °C | 0.28 °C | -0.25 °C | -0.01 °C | -0.22 °C | -0.16 °C | 1.94 °C | 0.14 °C | 0.5 °C | 0.08 °C | 3.11 °C | -4.84 °C | -0.02 °C | 0.4 °C | 0.04 °C | 0.23 °C | 0.59 °C | 0.41 °C | 0.08 °C |
| C[C@@H]1COC(Nc2ccc3ncnc(Nc4ccc(OCc5nccs5)c(Cl)c4)c3c2)=N1 [Varlitinib] | 1.53 °C | 0.27 °C | 0.48 °C | 0.13 °C | 0.32 °C | 0.46 °C | 0.41 °C | 1.59 °C | 1.56 °C | 0.59 °C | 1.38 °C | 3.96 °C | -3.4 °C | 0.54 °C | 0.94 °C | 0.53 °C | 1.46 °C | 0.8 °C | 0.43 °C | 0.26 °C |
| CCOc1cc2ncc(C#N)c(Nc3ccc(F)c(Cl)c3)c2cc1NC(=O)/C=C/CN(C)C [Pelitinib (EKB-569)] | 4.93 °C | 0.37 °C | 0.32 °C | 0.42 °C | 3.2 °C | 0.73 °C | 1.15 °C | 5.5 °C | 0.56 °C | 0.56 °C | 0.32 °C | 2.2 °C | -1.87 °C | -0.33 °C | 0.56 °C | 0.2 °C | 2.16 °C | 0.39 °C | 0.65 °C | 0.56 °C |
| COc1ccc(CCNCc2ccc(OCc3ccc(Cl)nc3)c(OC)c2)cc1OC | -0.45 °C | 0 °C | 0 °C | -0.53 °C | 0.12 °C | -0.17 °C | 0.18 °C | 0.23 °C | 0.05 °C | 0.41 °C | 0.32 °C | -0.86 °C | -5.08 °C | 0.09 °C | 0.33 °C | -0.15 °C | -0.05 °C | 0.26 °C | 0.85 °C | 0.59 °C |
| Cc1c(C(=O)N2CCOc3ccc(-c4ccc(N)nc4)cc3C2)ccc(S(C)(=O)=O)c1F | 0.79 °C | 0.21 °C | 0.5 °C | 0.38 °C | 0.27 °C | 0.12 °C | 0.24 °C | 0.73 °C | 0.22 °C | 0.43 °C | 0.14 °C | 0.91 °C | -4.24 °C | 0.33 °C | 0.36 °C | 0.13 °C | 1.82 °C | 0.73 °C | 0.94 °C | 0.23 °C |
| CC(=O)Nc1cccc(-n2c(=O)n(C3CC3)c(=O)c3c(Nc4ccc(I)cc4F)n(C)c(=O)c(C)c32)c1 | 0.35 °C | -0.04 °C | 0.2 °C | -0.13 °C | 0.22 °C | 0.62 °C | 0.43 °C | 0.56 °C | 0.86 °C | 0.62 °C | 0.23 °C | 0.88 °C | -0.98 °C | 0.48 °C | 0.42 °C | 0.15 °C | -0.52 °C | 0.44 °C | 0.26 °C | -0.16 °C |
| COc1ccc(-c2ccc3c(N4CCOC[C@@H]4C)nc(N4CCOC[C@@H]4C)nc3n2)cc1CO | 0.67 °C | 0.38 °C | 0.33 °C | -0.12 °C | 0.09 °C | 0.41 °C | 0.18 °C | 0.4 °C | -0.21 °C | 0.57 °C | -0.09 °C | 0.42 °C | -7.62 °C | 0.13 °C | 0.67 °C | 0.21 °C | 0.03 °C | 0.43 °C | 0.38 °C | 0.11 °C |
